Rows were chosen to be rich in hits. Some 10% of all compounds tested hit in one or more screens of this group.
BAZ2B inh: BAZ2B (human) inhibition; AlphaScreen BAZ2B-H3K14Ac peptide displacement; Q9UIF8; AID 504333; 360,000 compounds, 4.4% hits; Potency, µM (top dose mostly 114 µM), inactives show at the highest dose activity change, negative = inhibition, hits mostly inhibitors; also: % is scaled to controls: 0 for no effect and ±100 for the full control effect; nearly all actives have a fitted effect of over 60% in size
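AlphaScreen displacement: compounds (up to 110uM) incubated 30 min at room temperature with a preformed 50 nM BAZ2B/50 nM biotinylated H3K14Ac peptide complex in PBS pH 7.4 with Tween-20. Donor and acceptor beads at 10 ug/mL final added, 20 min light-protected before reading.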
JMJD2A Tudor: inhibitors of human JMJD2A Tudor domain; O75164; AlphaScreen JMJD2A-Tudor / H3K4me3 peptide binding; Potency, µM (highest dose often 114 µM), for the others: at the highest dose activity change, negative = inhibition, hits mostly inhibitors; 390,000 compounds, 4.4% hits; also: % is scaled to controls: 0 for no effect and ±100 for the full control effect; nearly all actives have a fitted effect of over 50% in size
GLS inhibitor: blocks human kidney-isoform glutaminase activity. O94925. 410,000 compounds, 0.21% hits. AID 624170. Potency, µM (doses to about 45.5 µM), inactives show top-dose activity change, negative = inhibition, hits mostly inhibitors. GLS enzymatic activity, qHTS titration; also: % is scaled to controls: 0 for no effect and ±100 for the full control effect
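Coupled fluorescence readout: glutamate oxidase/HRP/Amplex Red detect glutamate formed by hKGA from L-glutamine (1 mM solution added). Buffer 45 mM KH2PO4 pH 8.2, 0.02% Tween-20; reads at t0 and 30 min RT.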
HP1b chromo inh: inhibitors of HP1-beta chromodomain binding to methylated histone tails; AlphaScreen HP1-beta / biotin-H3K9me3 peptide binding; Potency, µM (doses to about 114 µM), without a hit: at the top dose activity change, negative = inhibition, most hits filed as inhibitors; 390,000 compounds, 0.56% hits; also: nearly all actives have a fitted effect of over 70% in size
Target sequence (P83916 whole entry, looked up): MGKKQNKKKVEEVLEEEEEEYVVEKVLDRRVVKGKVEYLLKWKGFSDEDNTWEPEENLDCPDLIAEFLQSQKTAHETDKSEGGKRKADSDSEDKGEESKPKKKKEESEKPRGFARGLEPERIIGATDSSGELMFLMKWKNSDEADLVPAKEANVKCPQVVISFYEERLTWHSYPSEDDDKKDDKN
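HP1-beta protein (50 nM final) preincubated 30 min at room temperature with biotinylated H3(1-18)K9me3 peptide (50 nM) in PBS pH 7.4, 0.01% Tween-20, then compound added for 30 min. AlphaScreen streptavidin donor/nickel chelate acceptor beads (10 ug/mL final), 30 min dark, luminescence read.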
L3MBTL1 inh: inhibitors of human L3MBTL1. Q9Y468. AlphaScreen L3MBTL1–H3K9me1 peptide binding. Potency, µM (highest dose often 57.1 µM), for inactives: at the top dose activity, negative = inhibition, most hits filed as inhibitors. 230,000 compounds, 0.66% hits. AID 485360; also: % is scaled to controls: 0 for no effect and ±100 for the full control effect; nearly all actives have a fitted effect of over 60% in size
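L3MBTL1 50 nM + b-AHA-H3(1-15)K9me1 75 nM, 30 min RT; compound added, 30 min RT; streptavidin donor/Ni-chelate acceptor beads 10 ug/mL each final, 30 min RT dark; AlphaScreen read.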
G9a inh: blocks human histone lysine methyltransferase G9a; Q96KQ7; G9a H3K9 monomethylation, AlphaScreen, 2 h; Potency, µM (titrated, usually from 102 µM), for the others: at the highest dose activity, negative = inhibition, hits mostly inhibitors; 350,000 compounds, 8.8% hits; AID 504332; also: % is scaled to controls: 0 for no effect and ±100 for the full control effect; nearly all actives have a fitted effect of over 75% in size
Target sequence (Q96KQ7 913-1193 limits assumed): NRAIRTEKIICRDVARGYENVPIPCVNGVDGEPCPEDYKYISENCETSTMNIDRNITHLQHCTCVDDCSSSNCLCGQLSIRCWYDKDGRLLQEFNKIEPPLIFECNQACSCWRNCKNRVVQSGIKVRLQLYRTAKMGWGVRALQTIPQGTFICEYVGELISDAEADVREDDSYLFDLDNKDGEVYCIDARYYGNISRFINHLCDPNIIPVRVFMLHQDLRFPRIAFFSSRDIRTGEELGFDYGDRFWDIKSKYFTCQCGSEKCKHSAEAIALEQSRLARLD
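AlphaScreen detection with an anti-monomethyl H3K9 antibody quantified product after a 2 h room-temperature reaction containing 500 nM biotinylated H3K9 peptide, 20 µM SAM and 20 nM enzyme, which had been preincubated 15 min with compound.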
* marks the source's active call; other numbers are inactive results; ! = not confirmed by another sample; [ ] = remark or other dose. Calls follow the shape of the dose curve; as a rule, active = well fitted curve in the direction sought with a large enough effect; inconclusive = small, poorly fitted or top-dose-only effect, or another doubt; inactive = no such curve, though single readings can be large; an effect the other way counts as inactive or inconclusive. Potency is read from the fitted curve at half-maximal effect.

For COCCOCC(O)CN1CCN(c2ccc(C)cc2)CC1 (stereo unspecified) the results were JMJD2A Tudor inconclusive, GLS inhibitor 30.3%, HP1b chromo inh -37.8%, L3MBTL1 inh -7.1% and G9a inh 4.47µM*.
For Cc1nc(N2CCCC2)c2c(C(=O)N3CCN(c4cc(Cl)ccc4C)CC3)c(C)oc2n1 the results were BAZ2B inh -8.1%[57.1 µM], JMJD2A Tudor -33.0%, GLS inhibitor 8.6%, HP1b chromo inh 90.1% and G9a inh inconclusive.
`Cc1ccc(O)c(NC(=O)CCSc2nc(-c3ccco3)cc(C(F)(F)F)n2)c1` gave BAZ2B inh -7.7%, JMJD2A Tudor -12.0%, GLS inhibitor 8.1%, HP1b chromo inh 22.9% and G9a inh 7.0%[59 µM].
`COc1ccc(NC(=O)Cn2c(=O)n(CC3CCCO3)c(=O)c3ccccc32)cc1` (stereo unspecified) gave BAZ2B inh -0.9%, JMJD2A Tudor 1.0%, GLS inhibitor 1.7%, HP1b chromo inh 18.9% and G9a inh -5.1%[59 µM].
CC(C)(C)OC(=O)N1CCC[C@H]1C(=O)N1CCC[C@H]1C(=O)NCc1ccc(F)cc1F was read as GLS inhibitor -11.5%.
Screening CCN1CCN(c2cc(C)c3cc(NC(=S)N4CCN(c5ccccc5)CC4)ccc3n2)CC1 returned BAZ2B inh inconclusive, JMJD2A Tudor -17.3%, GLS inhibitor -25.7%, HP1b chromo inh 7.4% and G9a inh -41.5%[59 µM].
`O=S(=O)(Nc1nc2c(s1)CCCC2)c1ccc2ccccc2c1` gave BAZ2B inh inconclusive, JMJD2A Tudor inconclusive, GLS inhibitor 11.7%, HP1b chromo inh 9.0% and G9a inh 50.1µM*.
`Cc1cc2c(s1)c1cnn(Cc3ccc(C(C)C)cc3)c(=O)c1n2C` gave JMJD2A Tudor -3.4%.
`Cc1ccc(-c2cc(C(=O)N3CC(C)OC(C)C3)c3ccccc3n2)o1` (stereo unspecified) gave BAZ2B inh 7.1%, JMJD2A Tudor -9.0%, GLS inhibitor 5.0%, HP1b chromo inh 37.7%, L3MBTL1 inh -1.1% and G9a inh 10µM*.
`CCc1ccc(Nc2n[n+](-c3ccccc3)c(/C=C/c3ccccc3)s2)cc1` gave BAZ2B inh 28.2µM*, L3MBTL1 inh -8.9% and G9a inh 39.8µM*.
`CC(=O)Nc1cc[n+](CC(=O)c2cccc([N+](=O)[O-])c2)cc1` gave BAZ2B inh -17.0%, JMJD2A Tudor 3.6%, GLS inhibitor -0.1%, HP1b chromo inh 34.9%, L3MBTL1 inh 0.3% and G9a inh -42.2%.
Screening Cc1ccccc1S(=O)(=O)N1CCN(c2nc(-c3cccs3)nc3ccccc23)CC1 returned JMJD2A Tudor -5.4% and HP1b chromo inh 32.9%.
Screening COc1cc(CN2CCN(c3cccc(C)c3C)CC2)cc(Br)c1O returned BAZ2B inh inconclusive, JMJD2A Tudor 2µM*, GLS inhibitor 19.9%, HP1b chromo inh inconclusive, L3MBTL1 inh -2.7% and G9a inh inconclusive.
`Brc1cccc(OCCCCN2CCCCC2)c1` gave BAZ2B inh inconclusive, JMJD2A Tudor 50.1µM*, GLS inhibitor 6.1%, HP1b chromo inh inconclusive, L3MBTL1 inh -9.4% and G9a inh 7.08µM*.
For CC1CCN(CCCNC(=O)c2cc3sccc3n2C)CC1 the results were BAZ2B inh 8.3%, JMJD2A Tudor -26.9%, GLS inhibitor 0.2%, HP1b chromo inh 16.2%, L3MBTL1 inh -8.1% and G9a inh inconclusive.
For CC1CCCCN1C(=O)CSc1nnc(-c2ccco2)n1CC1CCCO1 (stereo unspecified) the results were BAZ2B inh 1.7%, JMJD2A Tudor 0.0%, GLS inhibitor 0.3%, HP1b chromo inh 31.8%, L3MBTL1 inh -3.1% and G9a inh 14.1µM*.
`Cc1ccc(NC(=O)/C=C\C(=O)O)c([N+](=O)[O-])c1` gave BAZ2B inh 9.7%, JMJD2A Tudor -2.1%, GLS inhibitor -0.7%, HP1b chromo inh 37.6%, L3MBTL1 inh 17.7% and G9a inh 39.8µM*.
Screening COc1ccc(CNC(=O)Cn2ccc3cc(S(=O)(=O)N4CCCCC4)ccc32)c(OC)c1 returned BAZ2B inh -37.5%, JMJD2A Tudor -20.7%, GLS inhibitor 13.8%, HP1b chromo inh 9.7% and G9a inh -35.3%[59 µM].
S=c1[nH]nc(SCc2ccccc2)c2[nH]cnc12 was read as JMJD2A Tudor -31.0%, GLS inhibitor 7.08µM* and HP1b chromo inh -32.3%.
NC1(C(=O)O)CCCCC1 was read as G9a inh 1.89µM*!.
`CN(C)CCN(C(=O)CCS(=O)(=O)c1ccccc1)c1nc2c(F)cccc2s1` gave BAZ2B inh -26.3%, JMJD2A Tudor -19.6%, GLS inhibitor -11.9%, HP1b chromo inh 41.7% and G9a inh 28.2µM*.
For COCCOC(=O)c1c(C)n(C)c2ccc(OC(=O)c3c(OC)cccc3OC)cc12 the results were BAZ2B inh -26.8%, JMJD2A Tudor -18.8%, GLS inhibitor -30.1%, HP1b chromo inh -21.4% and G9a inh 8.91µM*.
COCCNCC(=O)Nc1nc(C)cs1 was read as BAZ2B inh 31.6µM*, JMJD2A Tudor inconclusive, GLS inhibitor 38.8%, HP1b chromo inh 14.7%, L3MBTL1 inh 2.3% and G9a inh 8.91µM*.
Cc1cc(OI)c(C(C)C)cc1-c1cc(C(C)C)c(OI)cc1C was read as GLS inhibitor -16.4% and G9a inh 7.94µM*.

Source: PubChem BioAssay (National Center for Advancing Translational Sciences (NCATS))
